Test results as given in paper PMC7826789 (International Journal of Molecular Sciences, 2021).

How the values were obtained:
Conditions in all cases: Compound Concentration (nM):1000
PRKG1 = test system: PRKG1
PRKG2 = test system: PRKG2
PRKR = test system: T1, PRKR
T1 construct: gene EIF2AK2

PRKX = test system: PRKX
PRP4 = test system: T2, PRP4
T2 construct: gene PRPF4B

PYK2 = test system: T3, PYK2
T3 construct: gene PTK2B

QSK = test system: T4, QSK
T4 construct: gene KIAA0999

RAF1 = test system: RAF1
RET(M918T) = test system: RET(M918T)
RET(V804L) = test system: RET(V804L)
RET(V804M) = test system: RET(V804M)
RET = test system: RET
RIOK1 = test system: RIOK1
RIOK2 = test system: RIOK2
RIOK3 = test system: RIOK3
RIPK1 = test system: RIPK1
RIPK2 = test system: RIPK2
RIPK4 = test system: RIPK4
RIPK5 = test system: T5, RIPK5
T5 construct: gene DSTYK

ROCK1 = test system: ROCK1
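Note: KINOMEscan scanMAX binding as percent activity remaining versus control; lower means stronger binding.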

| Structure (SMILES) | Percent Control (PRKG1) | Percent Control (PRKG2) | Percent Control (PRKR) | Percent Control (PRKX) | Percent Control (PRP4) | Percent Control (PYK2) | Percent Control (QSK) | Percent Control (RAF1) | Percent Control (RET(M918T)) | Percent Control (RET(V804L)) | Percent Control (RET(V804M)) | Percent Control (RET) | Percent Control (RIOK1) | Percent Control (RIOK2) | Percent Control (RIOK3) | Percent Control (RIPK1) | Percent Control (RIPK2) | Percent Control (RIPK4) | Percent Control (RIPK5) | Percent Control (ROCK1) |
| --- | --- | --- | --- | --- | --- | --- | --- | --- | --- | --- | --- | --- | --- | --- | --- | --- | --- | --- | --- | --- |
| COc1cc(C=NNc2ncnc3c2cnn3-c2ccccc2)ccc1O [GW513184X] | 100% | 100% | 76% | 100% | 100% | 100% | 100% | 100% | 18% | 90% | 100% | 44% | 32% | 45% | 16% | 96% | 50% | 9.1% | 90% | 97% |
| Cl.O=C(Nc1ccc(Oc2ccc3[nH]c(NC(=O)c4ccco4)nc3c2)cc1)Nc1cc(C(F)(F)F)ccc1F [GW683134A] | 96% | 88% | 68% | 100% | 100% | 93% | 100% | 9.5% | 0.7% | 0.4% | 0.4% | 0% | 64% | 98% | 40% | 21% | 48% | 100% | 100% | 73% |
| CCc1ccc(Oc2nccc(-c3c(-c4ccc(F)cc4)ncn3C3CCNCC3)n2)cc1 [SB-242719] | 100% | 92% | 100% | 86% | 100% | 97% | 85% | 100% | 93% | 88% | 100% | 100% | 57% | 97% | 72% | 100% | 59% | 100% | 82% | 100% |
| Cc1cc(O)cc(C)c1/C=C/c1cncc(C(N)=O)c1 [GW435821X] | 100% | 100% | 94% | 100% | 100% | 100% | 86% | 58% | 100% | 100% | 100% | 100% | 99% | 100% | 93% | 100% | 21% | 100% | 93% | 100% |
| C/C(Nc1ccc(S(N)(=O)=O)cc1)=C1/C(=O)Nc2ccccc21 [GW335962X] | 90% | 94% | 63% | 87% | 100% | 99% | 97% | 83% | 92% | 98% | 100% | 96% | 82% | 100% | 69% | 96% | 83% | 86% | 48% | 83% |
| COc1ccccc1-c1cc(/C=C2\C(=O)Nc3ncc(Br)cc32)cc(Br)c1O [GW442130X] | 100% | 100% | 90% | 100% | 96% | 100% | 100% | 100% | 100% | 91% | 100% | 100% | 100% | 17% | 100% | 100% | 100% | 100% | 100% | 96% |
| CN(C)CCNC(=O)Nc1ccc(N(C)c2ccnc(Nc3ccc(CS(C)(=O)=O)cc3)n2)cc1.Cl [GW830900A] | 100% | 95% | 100% | 90% | 100% | 57% | 87% | 100% | 79% | 88% | 86% | 60% | 9.5% | 90% | 17% | 99% | 94% | 60% | 32% | 9.4% |
| CN1CCN(C(=O)c2ccc(NC(=O)Nc3ccc(N(C)c4ccnc(Nc5ccc(CS(C)(=O)=O)cc5)n4)cc3)cc2)CC1.Cl [GW830263A] | 100% | 100% | 100% | 100% | 88% | 20% | 86% | 90% | 0.2% | 5.5% | 0.5% | 0% | 2.2% | 21% | 0% | 100% | 94% | 57% | 5.4% | 17% |
| COc1ccc2cc(-c3c(-c4ccncc4)nc(-c4ccc(S(C)(=O)=O)cc4C)n3C)ccc2c1 [SB-633825] | 100% | 83% | 100% | 95% | 68% | 57% | 79% | 74% | 72% | 94% | 97% | 72% | 22% | 92% | 78% | 34% | 81% | 61% | 75% | 78% |
